Here are results for 37 molecules from PubChem BioAssay (NCATS).

For experiment [1] the following is noted: Ebola virus entry assay, blue channel fluorescence.
The conditions of experiment [2]: Ebola virus entry reporter assay, green channel fluorescence. A general note: A reporter such as luciferase makes a cellular process visible.
For experiment [3] the following is noted: Ebola virus entry cell assay, ratio channel.
A short description of experiment [4]: Immunotoxin (HA22) sensitization/mitigation study. Vehicle arm (PBS) (AID 1159510). Also: potency is read from the fitted curve at half-maximal effect. The note with it: cancer cells viability with PBS vehicle (HA22 study); series mostly up to 46.1 µM.
A short description of experiment [5]: Immunotoxin (SS1P) sensitization/mitigation study. Vehicle arm (DMEM) (AID 1159513). Also: potency is read from the fitted curve at half-maximal effect. Conditions: cell viability with vehicle (DMEM); series mostly up to 46.1 µM.
Experiment [6] can be described thus: High-throughput drug toxicity screening in the BPDCN cell line Gen2.2 (AID 1224824).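 Also: cells exposed to compounds for 48 h before reading; 100% = DMSO and 0% = bortezomib.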 Conditions: Gen2.2 BPDCN cells; at 45.8 µM (top of the series) unless noted. The essentials:
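Readout is ATP luminescence from Gen2.2 cells after two days of drug exposure in serum-containing medium at 37 °C. Values express percent activity, with vehicle defining full signal and 9.2 uM bortezomib defining zero.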

For experiment [7] the following is noted: Ebola virus entry assay, reporter ratio channel; AC50: Channel type: primary unless noted; outcome: Channel type: primary unless noted.
For experiment [8] the following is noted: Ebola virus entry assay, blue channel (ratio component).

For part of these data: Potency and affinity values are given separately. Calls of active or inactive are those of the source. Where a SMILES comes first, the peptide text is derived from it. Bridges are numbered along the chain shown (N, C = ends). [ ]: non-standard residue; d: D form. The star is where a group is joined. Dab(CH2SO3H) = N[C@@H](CCNCS(=O)(=O)O)C(=O)O; X1 = CC[C@@H](C)CCCCC(=O)*; Dab = NCC[C@H](N)C(=O)O

A word on the AC50: it is the concentration at which the activity in the assay is half-maximal.

For `CO/N=C(\C(=O)N[C@@H]1C(=O)N2C(C(=O)O)=CCS[C@H]12)c1csc(N)n1`, the outcome in experiment [1], in experiment [2] and in experiment [3] was inactive.

As for `CC(C)[C@H](N)C(=O)OCC(CO)OCn1cnc2c(=O)[nH]c(N)nc21` (stereo partly specified), the call in experiment [1], in experiment [2] and in experiment [3] was inactive.

As for `Clc1ccc2c(c1)C(c1ccccc1)=NCc1nncn1-2`, the result in experiment [1], in experiment [2] and in experiment [3] was inactive.

In the case of `Nc1nc2[nH]cc(CCc3ccc(C(=O)N[C@@H](CCC(=O)O)C(=O)O)cc3)c2c(=O)[nH]1`, the figures for the Potency in experiment [4] and in experiment [5] were 0.059 µM (active) and 0.187 µM (active), respectively.

As for `CC(C)C[C@H](CN)CC(=O)O`, the cell viability, % of control (lower = more cytotoxic) in experiment [6] was found to be 401%.

`Nc1nc(Cl)nc2c1ncn2[C@H]1C[C@H](O)[C@@H](CO)O1`: the Potency in experiment [4] is 9.59 µM (active); in experiment [5], 48.1 µM (active).

Take `N#Cc1ccc(C(c2ccc(C#N)cc2)n2cncn2)cc1`: the Potency entry in experiment [5] is “inactive”.

With `C[C@]12CC[C@@H]3c4ccc(OC(=O)N(CCCl)CCCl)cc4CC[C@H]3[C@@H]1CC[C@@H]2OP(=O)(O)O`, the cell viability, % of control (lower = more cytotoxic) in experiment [6] turned out to be 99.3%.

On to `CN1C[C@H](C(=O)N[C@]2(C)O[C@@]3(O)[C@@H]4CCCN4C(=O)[C@H](Cc4ccccc4)N3C2=O)C=C2c3cccc4[nH]cc(c34)C[C@H]21`, for which, in experiment [3], the result was inactive.

Turning to `CO[C@H]1C[C@@H]2CC[C@@H](C)[C@@](O)(O2)C(=O)C(=O)N2CCCC[C@@H]2C(=O)O[C@H]([C@@H](C)C[C@@H]2CC[C@H](O)[C@H](OC)C2)CC(=O)[C@H](C)C=C(C)[C@@H](O)[C@@H](OC)C(=O)[C@H](C)C[C@H](C)C=CC=CC=C1C`, the outcome in experiment [7] is “inactive [Channel type: confirmation]”. In addition, the outcome in experiment [8] and in experiment [3] was inactive.

Take `O=C(OC1C[C@@H]2CC3C[C@H](C1)N2CC3=O)c1c[nH]c2ccccc12` (stereo partly specified): the result in experiment [2] and in experiment [3] was inactive.

Take `CCOC(=O)C1=C(COCCN)NC(C)=C(C(=O)OC)C1c1ccccc1Cl` (stereo unspecified): the result in experiment [3] was inactive.

`N[C@@H](CCC(=O)N[C@@H](CS)C(=O)NCC(=O)O)C(=O)O`: the outcome in experiment [7] and in experiment [8] was inactive.

For the molecule `CN1[C@@H]2CC[C@H]1CC(OC(c1ccccc1)c1ccccc1)C2` (stereo partly specified), in experiment [7], the outcome is “inactive [Channel type: confirmation]”. Also, in experiment [8], the result was inactive. Moreover, in experiment [3], the concentration at half-maximal activity (AC50) is 3.55 µM (active).

For `CC(C)NCC(O)c1cc(O)cc(O)c1` (stereo unspecified), the outcome in experiment [7] and in experiment [8] was inactive.

Regarding `CC[C@H]1OC(=O)[C@H](C)[C@@H](O[C@H]2C[C@@](C)(OC)[C@@H](O)[C@H](C)O2)C(C)[C@@H](O[C@@H]2O[C@H](C)C[C@H](N(C)C)[C@@H]2O)[C@](C)(OC)C[C@@H](C)C(=O)[C@H](C)[C@@H](O)[C@]1(C)O` (stereo partly specified), in experiment [7], the outcome is “inactive [Channel type: confirmation]”. The result in experiment [8] was inactive. Further, the AC50 in experiment [3] was 7.94 µM (active).

On to `CO[C@@H]1[C@@H](O[C@@H]2O[C@H](C)[C@@H](O[C@H]3C[C@@](C)(O)[C@@H](O)[C@H](C)O3)[C@H](N(C)C)[C@H]2O)[C@@H](CC=O)C[C@@H](C)[C@@H](O[C@@H]2CC[C@H](N(C)C)[C@@H](C)O2)/C=C/C=C/C[C@@H](C)OC(=O)C[C@H]1O`, for which, in experiment [3], the half-maximal activity concentration (AC50) was 11.2 µM (active).

Consider `CC(=O)O[C@H]1C(=O)[C@@]2(C)[C@H]([C@H](OC(=O)c3ccccc3)[C@]3(O)C[C@H](OC(=O)[C@H](O)[C@@H](NC(=O)c4ccccc4)c4ccccc4)C(C)=C1C3(C)C)[C@]1(OC(C)=O)CO[C@@H]1C[C@@H]2O`, for which the molecule was classed as inactive in experiment [2] and in experiment [3].

For `CN(C)CCOc1ccc(/C(=C(/CCCl)c2ccccc2)c2ccccc2)cc1`, the outcome in experiment [7] was “inactive [Channel type: confirmation]”. Also, the outcome in experiment [8] was inactive. For the same molecule, the AC50 in experiment [3] was 3.55 µM (active).

In the case of `O=C(O[C@H]1CN2CCC1CC2)N1CCc2ccccc2[C@@H]1c1ccccc1`, the concentration at half-maximal activity (AC50) in experiment [3] was 7.94 µM (active).

For the molecule `CCN(CC)CCOC(=O)c1ccc(N)cc1`, the outcome in experiment [7] and in experiment [8] was inactive.

`CC(C)NCC(O)c1ccc(NS(C)(=O)=O)cc1` (stereo unspecified): the result in experiment [3] was inactive.

Regarding `CC[C@@H](C)CCCCC(=O)N[C@@H](CCNCS(=O)(=O)O)C(=O)N[C@H](C(=O)N[C@@H](CCNCS(=O)(=O)O)C(=O)N[C@H]1CCNC(=O)[C@H]([C@@H](C)O)NC(=O)[C@H](CCNCS(=O)(=O)O)NC(=O)[C@H](CCNCS(=O)(=O)O)NC(=O)[C@H](CC(C)C)NC(=O)[C@@H](CC(C)C)NC(=O)[C@H](CCNCS(=O)(=O)O)NC1=O)[C@@H](C)O` (X1-[Dab(CH2SO3H)]T[Dab(CH2SO3H)][Dab][Dab(CH2SO3H)][dL]L[Dab(CH2SO3H)][Dab(CH2SO3H)]T; lactam 4-C), the outcome in experiment [3] was inactive.

With `CN1CCN(C(c2ccccc2)c2ccc(Cl)cc2)CC1` (stereo unspecified), the concentration at half-maximal activity (AC50) in experiment [3] is 10 µM (active).

With `COc1cc(NS(C)(=O)=O)ccc1Nc1c2ccccc2nc2ccccc12`, the call in experiment [2] and in experiment [3] was inactive.

Consider `CN=C1CN(O)C(c2ccccc2)=c2cc(Cl)ccc2=N1`, for which the outcome in experiment [2] was inactive. In addition, the half-maximal activity concentration (AC50) in experiment [3] was 12.6 µM (active).

Turning to `C[C@](O)(CS(=O)(=O)c1ccc(F)cc1)C(=O)Nc1ccc(C#N)c(C(F)(F)F)c1`, in experiment [3], the outcome was inactive. Also, in experiment [6], the cell viability, % of control (lower = more cytotoxic) stood at 14%.

For `CN1CCN2c3ncccc3Cc3ccccc3C2C1` (stereo unspecified), the result in experiment [3] was inactive.

With `COc1ccc2c(c1)C13CCCC[C@@H]1C(C2)N(C)CC3` (stereo partly specified), the outcome in experiment [3] was inactive.

For the molecule `CO[C@H]1C=CO[C@@]2(C)Oc3c(C)c(O)c4c(O)c(c(/C=N/N5CCN(C6CCCC6)CC5)c(O)c4c3C2=O)NC(=O)/C(C)=C\C=C[C@H](C)[C@H](O)[C@@H](C)[C@@H](O)[C@@H](C)[C@H](OC(C)=O)[C@@H]1C`, the result in experiment [2] and in experiment [3] was inactive.

As to `CNCCC=C1c2ccccc2CCc2ccccc21`, in experiment [3], the AC50 is 7.94 µM (active).

On to `COCCOC(=O)C1=C(C)NC(C)=C(C(=O)OC(C)C)C1c1cccc([N+](=O)[O-])c1` (stereo unspecified), for which the result in experiment [7] and in experiment [8] was inactive.

As to `CCCCC(CC)CN1CN(CC(CC)CCCC)CC(C)(N)C1` (stereo unspecified), the outcome in experiment [7] and in experiment [8] was inactive.

`CC(C)C[C@H]1C(=O)N2CCC[C@H]2[C@]2(O)O[C@](NC(=O)[C@@H]3C=C4c5cccc6[nH]c(Br)c(c56)C[C@H]4N(C)C3)(C(C)C)C(=O)N12`: the molecule was classed as inactive in experiment [2] and in experiment [3].

On to `CCN(CC)CC#CCOC(=O)C(O)(c1ccccc1)C1CCCCC1` (stereo unspecified), for which the outcome in experiment [3] was inactive.

Consider `O=C(O)C[C@H](O)C[C@H](O)/C=C/c1c(C2CC2)nc2ccccc2c1-c1ccc(F)cc1`, for which, in experiment [3], the result was inactive.

As for `CN1CCN(CCC=C2c3ccccc3Sc3ccc(S(=O)(=O)N(C)C)cc32)CC1`, the outcome in experiment [7] is “inactive [Channel type: confirmation]”. In experiment [3], the AC50 is 4.47 µM (active).
